Compounds with a hit are over-represented: about 15% of the library has one in this group of screens.
VP16 counter – inhibits Gal4-VP16 luciferase reporter, ROR gamma counter-screen. AID 2546. Drosophila S2 Gal4-VP16 UAS-luciferase, luminescence, 20 h. Potency, µM (top dose mostly 53.6 µM), for the others: at the top dose activity, negative = inhibition, actives largely listed as inhibitors. 3.5% of 310,000 active;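 further: Gal4-VP16 expression switched on by copper sulfate through the metallothionein promoter; nearly all actives have a fitted effect of over 50% in size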
ELG1 DNA repair – inhibitors of ELG1-dependent DNA repair in HEK293T cells; HEK293T ELG1-luciferase reporter, luminescence, 16 h; DNA damage induced by 5-fluorouridine; Potency, µM (series often up to 46.1 µM), inactives show at the top dose activity change, negative = inhibition, usual class: inhibitors; 2.3% of 330,000 active; further: nearly all actives have a fitted effect of over 55% in size
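DMSO vehicle served as the neutral condition. Each well held 2,000 cells given 5-fluorouridine plus compound; after 16 hr at 37 °C/5% CO2, ONE-Glo was added and luciferase measured 30 min later.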
ALOX12 inh – ALOX12 (human) lipoxygenase inhibition | P18054 | purified 12hLO, xylenol orange hydroperoxide absorbance | Potency, µM (titrated, usually from 108 µM), for the others: at the highest dose activity change, negative = inhibition, actives largely listed as inhibitors | 1.1% of 580,000 active | AID 1671190
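Purified human 12hLO (150 nM final) in 25 mM Hepes, 0.01% Triton X-100, pH 7.0 was preincubated 15 min at room temperature with compound. Then 40 uM arachidonic acid was added, 30 min. Hydroperoxide was read by Fe-XO absorbance ratio 573/405 nm.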
TDP1 cell CPT – DT40-hTDP1 cell growth loss with CPT. chicken DT40 Tdp1-/-;hTDP1 cells + 20 nM CPT, ATP luminescence, 48 h. Potency, µM (series often up to 46.2 µM), for the others: at the top dose activity change, negative = growth inhibition, actives largely listed as inhibitors. 12% of 420,000 active. AID 686979; further: nearly all actives have a fitted effect of over 55% in size
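Chicken DT40 Tdp1-/- cells stably complemented with human TDP1 were seeded at 400 cells/well in medium containing 20 nM camptothecin, exposed to pin-transferred compounds, and grown at 37 °C for at least 48 hr. Viability was read as ATP luminescence.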
RORgamma inh – inhibitors of mouse ROR gamma transcriptional activity. P51450. Drosophila S2 Gal4-RORgamma UAS-luciferase reporter, 20 h. Potency, µM (titrated, usually from 53.6 µM), for the others: top-dose activity change, negative = inhibition, hits mostly inhibitors. 5.4% of 310,000 active; further: nearly all actives have a fitted effect of over 60% in size
Target sequence (P51450 whole entry, looked up, the tested form may be a part): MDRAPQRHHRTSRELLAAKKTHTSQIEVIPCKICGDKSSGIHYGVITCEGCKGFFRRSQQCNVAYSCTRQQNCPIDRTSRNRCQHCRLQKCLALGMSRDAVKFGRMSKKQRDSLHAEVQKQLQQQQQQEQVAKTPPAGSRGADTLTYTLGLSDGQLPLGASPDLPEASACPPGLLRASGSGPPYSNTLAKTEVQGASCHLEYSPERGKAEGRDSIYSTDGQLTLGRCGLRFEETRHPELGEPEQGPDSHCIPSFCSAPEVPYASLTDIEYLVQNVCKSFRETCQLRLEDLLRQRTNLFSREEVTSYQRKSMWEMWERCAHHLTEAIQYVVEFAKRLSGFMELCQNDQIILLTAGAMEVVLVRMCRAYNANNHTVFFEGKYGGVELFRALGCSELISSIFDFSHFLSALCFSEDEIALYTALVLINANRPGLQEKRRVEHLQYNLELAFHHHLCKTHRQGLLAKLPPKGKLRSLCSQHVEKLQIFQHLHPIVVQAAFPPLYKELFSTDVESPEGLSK
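Schneider cells (Drosophila), stable Gal4 DBD–ROR gamma + UAS-luc; 1 hr cmpd preincubation; Cu2+ induction 700 uM final; 20 hr ambient; luminescence.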
TDP1 cell noCPT – qHTS for Inhibitors of human tyrosyl-DNA phosphodiesterase 1 (TDP1): qHTS in cells in absence of CPT | 15% of 420,000 active | DT40 Tdp1-/- hTDP1 cells, no CPT, ATP luminescence, 48 h | AID 686978, 2013 | Potency, µM (titrated, usually from 46.2 µM), for inactives: at the top dose activity change, negative = growth inhibition, hits mostly inhibitors; further: nearly all actives have a fitted effect of over 55% in size
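Growth of hTDP1-complemented DT40 Tdp1-knockout cells is measured by ATP luminescence after at least 48 hr compound exposure at 37 °C, with DMSO substituting for the 20 nM CPT used in the parallel screen.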
An asterisk follows results filed as active; ? = inconclusive; · = no result shown; [ ] = remark or other dose. The call rests on the fitted dose curve; in most records, active means well fitted curve in the direction sought with a large enough effect; inconclusive means small, poorly fitted or top-dose-only effect, or another doubt; inactive means no such curve, though single readings can be large; an effect the other way counts as inactive or inconclusive. On the % scale 0 is the no-effect control and ±100 the full control effect; potency means the concentration at half of the fitted maximal effect.

SMILES	VP16 counter	ELG1 DNA repair	ALOX12 inh	TDP1 cell CPT	RORgamma inh	TDP1 cell noCPT
Cc1ccc(NC(=O)CC2(C(=O)O)CCCCC2)c(C)c1	·	·	-73.0%	·	·	·
COc1cccc(CCNC(=O)c2cc(COc3ccc(C)c(C)c3)on2)c1OC	·	·	-3.3%	?	·	14.6µM*
Cc1cc(=O)n(CC(=O)N[C@H](c2ccccn2)C2CC(O)C2)nc1C (stereo partly drawn)	·	·	21.6%	·	·	·
CC(C)c1ccc(/C=N/NC(=O)c2cccc(Cl)c2)cc1	?	?	16.0%	10.3µM*	?	5.8µM*
Cc1ccc(C)c(N2CCN(C(C(=O)NC3CCCC3)C(C)C)CC2)c1 (stereo not drawn)	·	·	-9.6%	18.4µM*	·	20.6µM*
O=c1n(-c2ccc(F)cc2F)nc2n1CCN(Cc1cccc3ccccc13)C2	·	·	28.2µM*	·	·	·
Oc1cc(C2CCCCC2)cc(C2CCCCC2)c1	·	·	-19.3%	·	·	·
O=C(c1cccs1)N(Cc1ccncc1)C1CC1	·	·	-1.1%	·	·	·
O=C(Nc1oc2ccc(Cl)cc2c(=O)c1-c1ccccc1)c1cccc([N+](=O)[O-])c1	·	·	0.3%	·	·	·
CC(C)c1ccc(/C=N/NC(=O)c2ccccn2)cc1	?	?	-0.9%	0.0326µM*	11.2µM*	-11.1%
O=C(NCCNCc1c[nH]c2ccccc12)c1ccc(F)cc1	·	·	7.94µM*	·	·	·
C/C(=N\Nc1ccc([N+](=O)[O-])cc1)c1ccc(O)cc1	-8.2%	?	?	?	?	?
CCOc1ccc(Br)cc1C1=NN(C(C)=O)C(c2ccc([N+](=O)[O-])s2)O1 (stereo not drawn)	?	1.5%	-8.1%	18.4µM*	?	8.2µM*
COc1ccc(NC(=O)c2nc(-c3ccccc3)n(-c3ccccc3Cl)n2)cc1	·	·	13.8%	·	·	·
CC(C)c1ccc(NC(=O)C2CCCN(S(=O)(=O)c3cccc4cccnc34)C2)cc1 (stereo not drawn)	·	·	?	16.4µM*	·	16.4µM*
O=[N+]([O-])c1cc(S(=O)(=O)c2ccc(N3CCCCC3)c([N+](=O)[O-])c2)ccc1N1CCCCC1	-12.0%	-5.7%	-6.0%	?	7.7%	20.6µM*
O=C(Cc1cccs1)Nc1cccc(-c2nc3cc4ccccc4cc3[nH]2)c1	?	?	?	25.9µM*	14.9%	13µM*
CCC1CCc2nc3sc(C(=O)Nc4cccc(C(F)(F)F)c4)c(N)c3cc2C1 (stereo not drawn)	·	·	-15.0%	?	·	18.4µM*
Cn1cnc([N+](=O)[O-])c1Oc1cccc(O)c1	12.6µM*	5.9%	-16.0%	?	-29.9%	23.1µM*
CCn1cc(CN(C)CC(=O)N2CCCCCC2)ccc1=O	·	·	47.0%	·	·	·
Cc1cc(SCC(=O)NC(=O)NC(C)(C)C)nc2ccccc12	·	·	-18.9%	·	·	·
Cc1cnc(CC2CCCN(C(=O)c3ccnn3C)C2)n1C(C)C (stereo not drawn)	·	·	26.8%	·	·	·
Cc1ccc(C2=NC3(CCN(C(=O)c4sccc4C)CC3)ON2)cc1	·	·	14.3%	·	·	·
COc1ccc(-c2ccc(C(c3c(C)[nH][nH]c3=O)c3c(C)[nH][nH]c3=O)o2)c([N+](=O)[O-])c1	-0.4%	?	-36.7%	?	-0.6%	23.1µM*
O=C1OC2(CN1CC1CCOCC1)CN(c1ccccc1-c1ccccc1)C2	·	·	-4.4%[176 µM]	·	·	·
SMILES	VP16 counter	ELG1 DNA repair	ALOX12 inh	TDP1 cell CPT	RORgamma inh	TDP1 cell noCPT
CSc1ccc(CCNC(=O)C2CCN(c3nc4ccccc4nc3C(F)(F)F)CC2)cc1	·	·	?	14.6µM*	·	11.6µM*
CCOC(=O)c1cnc2ccc(OCC)cc2c1Nc1cccc(C(=O)OC)c1	·	·	10.8%	·	·	·
CCN(CC)S(=O)(=O)c1ccc(OC)c(NC(=O)C(C)Oc2ccc3c(C)cc(=O)oc3c2)c1 (stereo not drawn)	-15.6%	20.6µM*	-26.5%	?	37.3%	18.4µM*
CCCCN(CC)CC(=O)Nc1cccc2ncccc12	·	·	-6.3%	·	·	·
CCS(=O)(=O)N1CCc2cc(C(=O)Nc3cccc(C(C)=O)c3)ccc21	·	·	-14.8%	?	·	18.4µM*
O=c1c2cc(Br)ccc2[nH]c(=S)n1Cc1ccccn1	?	14.0%	-20.5%	?	2.82µM*	?
COc1ccccc1Nc1cc(C(=O)NCc2cccs2)c2ccccc2n1	·	·	?	25.9µM*	·	?
COC(=O)CC1Oc2ccccc2-n2cc(-c3ccc(Cl)cc3)nc21 (stereo not drawn)	·	·	-11.1%	7.31µM*	·	1.84µM*
CC(=O)Oc1cccc(C(=O)Nc2ccc(-c3nc4ccccc4o3)cc2)c1	·	·	-26.2%	·	·	·
COc1nc(C#N)nc(N2CCCC2)n1	·	·	·	?	·	15.8µM*
CC(=O)N1CCN2C(=O)N([C@@H](C)c3ccccc3)C(=O)[C@@H]2C1	·	·	60.2%[176 µM]	·	·	·
CCOCC(=O)N1CCCn2ccnc2C1CC (stereo not drawn)	·	·	48.7%	·	·	·
COC(=O)[C@]1(Cc2ccccc2)N[C@H](c2ccc(-c3ccc(F)cc3)cc2)[C@@H]2C(=O)N(C)C(=O)[C@@H]21	·	-29.0%	-14.9%	18.4µM*	·	16.4µM*
COc1ccc(-c2nc3cnc(N4CCN(C)CC4)nc3n(Cc3cccs3)c2=O)cc1	-7.8%	·	?	?	-7.1%	?
Cc1cc(Oc2cccc(Cl)c2C#N)ccc1Cl	·	·	-15.7%	·	·	·
CC(C)(NC(=O)NC(CO)c1ccccc1)c1cccc(C(C)(C)NC(=O)NC(CO)c2ccccc2)c1 (stereo not drawn)	·	22.9%	?	-6.6%	·	2.9%
COCCN(Cc1nc(-c2ccc(-c3ccccc3)cc2)oc1C)C(C)C	?	?	70.9%	14.6µM*	11.2µM*	20.6µM*
Cc1c(CCNC(=O)c2c(F)cccc2F)sc2nc(-c3ccc(F)cc3)nn12	·	·	-7.3%	-29.8%	·	?
O=C1[C@@H]2C[C@@H](O)CN2C2(CN(Cc3ccccc3Cl)C2)C(=O)N1Cc1ccccc1F	·	·	-27.3%	·	·	·

Screens deposited in PubChem BioAssay by National Center for Advancing Translational Sciences (NCATS).
